An excerpt weighted towards active compounds, which were near 0.74% of everything screened.
LYPLA1 counter: LYPLA1 (human) inhibition in PME1 counter-screen | inhibition, % at 5.9 µM | recombinant LYPLA1, FP-Rh probe fluorescence polarization | 0.16% of 320,000 active | O75608;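 active = inhibition above the mean of all tested compounds plus 3 SD, set per campaign, cut at about 14% in these data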;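 note: inhibitors block serine hydrolase probe labeling of LYPLA1 so polarization falls; 0% = enzyme with DMSO and 100% = wells lacking LYPLA1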
DTT redox prof: compounds producing H2O2 with reducing agent – biochemical, NIH compound library profiling, artefact control for MLSCN library redox annotation, primary screen; 0.03% of 200,000 active; AID 878; activation, % at 10 µM; DTT-dependent redox cycling H2O2, phenol red/HRP absorbance; 100% = 100 µM peroxide control, 0% = buffer;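 active = activation of at least 50% relative to the plate's high and low controls in the primary single-dose screen; inactive = activation below 50%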;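 note: compound incubated with DTT at 0.8 mM final as the reducing agent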
p97 inhibitor: blocks human p97 ATPase activity | P55072 | recombinant p97 ATPase, Kinase-Glo ATP luminescence, 3 h | inhibition, % at 8 µM | 0.42% of 220,000 active | AID 1481; in the data active = inhibition above about 15%;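 note: 0% = DMSO vehicle and 100% = wells lacking enzyme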
Target sequence (P55072 whole entry, looked up): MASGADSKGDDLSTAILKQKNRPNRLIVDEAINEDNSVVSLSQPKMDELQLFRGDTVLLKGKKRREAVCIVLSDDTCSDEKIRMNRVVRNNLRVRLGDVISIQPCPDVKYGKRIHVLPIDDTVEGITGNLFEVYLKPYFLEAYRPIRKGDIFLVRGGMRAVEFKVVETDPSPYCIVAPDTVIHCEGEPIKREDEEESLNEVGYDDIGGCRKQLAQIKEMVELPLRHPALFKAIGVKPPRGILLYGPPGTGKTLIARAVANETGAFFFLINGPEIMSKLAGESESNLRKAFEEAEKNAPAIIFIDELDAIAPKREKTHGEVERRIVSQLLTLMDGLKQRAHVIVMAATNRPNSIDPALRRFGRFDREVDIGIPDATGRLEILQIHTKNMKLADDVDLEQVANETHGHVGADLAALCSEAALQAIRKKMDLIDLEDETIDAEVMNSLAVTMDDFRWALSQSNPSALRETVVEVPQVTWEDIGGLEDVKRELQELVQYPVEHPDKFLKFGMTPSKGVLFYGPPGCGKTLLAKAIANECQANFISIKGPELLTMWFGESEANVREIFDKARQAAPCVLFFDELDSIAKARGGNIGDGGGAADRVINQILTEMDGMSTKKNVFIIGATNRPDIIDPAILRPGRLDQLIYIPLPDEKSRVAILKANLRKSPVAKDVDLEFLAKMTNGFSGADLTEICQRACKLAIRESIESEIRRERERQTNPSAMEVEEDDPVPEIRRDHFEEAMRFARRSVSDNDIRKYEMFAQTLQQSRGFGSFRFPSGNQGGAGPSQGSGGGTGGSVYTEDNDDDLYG
LYPLA2 counter: blocks human lysophospholipase 2, a PME1 counter-screen. O95372. recombinant LYPLA2, FP-Rh probe fluorescence polarization. inhibition, % at 5.9 µM. 0.38% of 320,000 active. AID 2177;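 active = inhibition above the screen-wide mean plus 3 SD, limit set per campaign, cut at about 26% in these data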;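 note: 0% = LYPLA2 with DMSO and 100% = wells lacking LYPLA2 enzyme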
p97 inh conf: confirmation of human p97 ATPase inhibitors; 44% of 760 active; shares compounds with p97 inhibitor; inhibition, % at 8 µM; recombinant p97 ATPase, Kinase-Glo ATP luminescence; AID 1517;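 active = percent inhibition of p97 ATPase above a set limit, the primary screen's mean plus 3 SD, cut at about 15% in these data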;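 note: 0% = DMSO wells and 100% = wells lacking p97 protein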
The depositor's hits bear a star; . = no result given.

SMILES | LYPLA1 counter | DTT redox prof | p97 inhibitor | LYPLA2 counter | p97 inh conf
Cc1nn2c(NCCN(C)C)c3c(nc2c1-c1ccccc1)CCCC3 | 2 | . | -1 | 3 | .
Cc1ccc(-c2cc(NC(=O)CCl)n(-c3ccccc3)n2)cc1 | 0 | 0 | 24* | 7 | 25*
Cc1occc1-c1nnc(SCC(=O)c2c[nH]c3ccccc23)n1C | 0 | 0 | 18* | -10 | 29*
COc1ccc2c(C(=O)CCl)c[nH]c2c1 | -1 | . | 36* | -1 | 43*
O=C(CN(C(=O)c1csnn1)c1cccc2c1CCCC2)NCc1ccccc1 | -2 | . | . | 2 | .
O=C(Nc1ccc2nc(-c3cccs3)[nH]c2c1)c1cccs1 | -12 | 0 | 15* | -3 | 19*
COc1cc(/C=C2\C(=O)N(CCC#N)N=C2C)ccc1OCC(=O)Nc1ccccc1 | -1 | 0 | 29* | -3 | 4
N#Cc1c(-c2cccs2)cc(-c2cccs2)[nH]c1=O | 1 | . | 16* | -10 | 15*
CCOC(=O)c1[nH]c2ccc(Br)cc2c1NC(=O)CCN1CCC(C)CC1 | 3 | 0 | 17* | -2 | 2
CC(Oc1cccc(Cl)c1)C(=O)NCc1ccc(S(N)(=O)=O)cc1 (centres undefined) | 0 | -1 | 4 | 4 | .
COc1ccc(N(/N=C2\Sc3ccccc3C2=O)C(C)=O)cc1 | . | 4 | 22* | . | 21*
O=C1NC(=Nc2ccc(O)cc2)S/C1=C\C=C\c1ccco1 | -4 | . | 36* | -4 | 31*
Cc1ccc(-c2nn(-c3ccccc3)cc2NC(=O)CCl)cc1 | -4 | 0 | 16* | -2 | 29*
COc1cc(NC(=O)CN2C(=O)COc3ccc(S(=O)(=O)N4CCCC4)cc32)cc(OC)c1 | -1 | . | . | 17 | .
CC(C)n1nccc1N(Cc1ccc(Br)cc1)S(=O)(=O)c1ccccc1 | -1 | . | . | -1 | .
Cc1nc(S/C(=C\c2ccc(-c3ccc(C(=O)O)c(Cl)c3)o2)C(=O)O)n[nH]1 | . | . | 53* | . | 44*
CN(C)CCCn1c(N)c(C#N)c2nc3ccccc3nc21 | 0 | . | 32* | -9 | 7
CCCN(CC1CC1)C(=O)CSc1ncnc2sccc12 | 4 | -2 | 1 | 0 | .
CCOc1ccc(NC(=O)c2ccc(NC(=S)NC3CCCCC3)cc2)cc1 | -9 | 0 | 15* | -14 | 9
Cc1cccc(C2c3[nH]c4ccccc4c3CCN2C(=O)c2ccc(=O)[nH]c2)n1 (centres undefined) | 2 | 0 | 17* | -5 | 4
Cc1ccc(-c2cc(-c3ccco3)c3c(N)c(C(=O)NN)oc3n2)cc1 | -4 | . | 14 | 5 | .
CC(=O)N1c2ccc(S(=O)(=O)N3CCC(C(=O)N4CCN(c5cccc(C(F)(F)F)c5)CC4)CC3)cc2CC1C (centres undefined) | -4 | . | . | 15 | .
COc1ccc2ccc3c(c2c1)N=C[C@]1(O3)N(C)c2ccccc2C1(C)C | -6 | 2 | 24* | -9 | 2
COC(=O)C1(c2ccccc2)NC(c2cccs2)C2C(=O)N(c3ccccc3)C(=O)C21 (centres undefined) | 2 | 1 | 4 | 0 | .
Oc1ccc2ccccc2c1C=NC12CN3CCN(CN(C3)C1)C2 | -2 | 0 | 20* | -3 | 21*
SMILES | LYPLA1 counter | DTT redox prof | p97 inhibitor | LYPLA2 counter | p97 inh conf
Cn1cc(C(=O)CCl)c2ccccc21 | . | -1 | 40* | . | 47*
CCCC[C@@H]1CNCCN1CCc1cccc2ccccc12 | 1 | . | . | 0 | .
CC(C)(C)Nc1nc(NC(C)(C)C)nc(-n2ccnc2)n1 | -6 | 1 | 15* | -2 | 10
O=c1c2ccccc2nc(SCc2ccc([N+](=O)[O-])cc2)n1-c1ccccc1 | 1 | 3 | 1 | -11 | .
CCOC(=O)C1CCCN(C(=O)c2ccc(S(=O)(=O)Nc3ccccc3OC)cc2)C1 (centres undefined) | -1 | . | . | -2 | .
CCC[C@@H]1CCCO[C@@](C(=O)NCCN2CCOCC2)(C(F)(F)F)C1 | 3 | . | . | 6 | .
Cc1[nH]n(-c2ccccc2)c(=O)c1/C=C1\C=NN=C1c1ccccc1 | -3 | . | 18* | 2 | 17*
Cc1ccc(O)c(C(CC(=O)NC2CCCCC2)c2ccccc2)c1 (centres undefined) | -3 | -1 | -4 | 0 | .
O=C1/C(=C/C=C/c2ccco2)SC(=S)N1NS(=O)(=O)c1ccccc1 | -10 | . | 16* | -11 | 14
CC(=O)c1ccc2cccc3c2c1N=CN3C | 0 | 0 | 32* | -2 | 5
COc1ccc(Cl)cc1NC(=O)C/C(C)=N/NC(=O)Cc1ccccc1 | -1 | 0 | 15* | 0 | 6
S=C1NC2=C(CCC/C2=C\c2ccc(Cl)cc2)C(c2ccc(Cl)cc2)N1 (centres undefined) | -4 | . | 18* | 2 | 8
Cc1ccc(S(=O)(=O)Nc2cccc(C(=O)NCCCN3CCOCC3)c2)cc1F | 1 | . | . | -7 | .
CCN(CC)C(=O)c1ccc(COc2ccccc2Cl)cc1 | -1 | 0 | 15* | 0 | -1
N#C/C(=C\c1ccc([N+](=O)[O-])o1)c1nc2ccccc2[nH]1 | -2 | 1 | 21* | 2 | 36*
O=C(Nc1cc(Cl)ccn1)C1(c2ccccc2)CC1(Cl)Cl (centres undefined) | -4 | . | 17* | -1 | 25*
Cc1ccc(C(=O)N2CCN(c3ccc(C(F)(F)F)cn3)CC2)cc1 | 4 | 3 | -3 | 15 | .
O=C(Nc1ccc(Nc2ccncc2)cc1)c1ccc(Nc2ccnc3ccc([N+](=O)[O-])cc23)cc1 | . | . | 34* | . | 24*
OCC(CO)(CO)N=Cc1c(O)ccc2ccccc12 | 2 | 0 | 29* | 3 | 8
Cc1ccccc1C(=O)Nc1nc2c(C)csc2c(=O)s1 | -8 | . | 39* | -12 | 37*
COc1ccc(/C=N/NC(=O)c2cc(O)c(O)c(O)c2)cc1Cn1cc([N+](=O)[O-])cn1 | . | -2 | 17* | . | 31*
O=C(OC1CCN(c2ccc([N+](=O)[O-])cc2)CC1)c1ccccc1 | 2 | 3 | 4 | 13 | .
O=c1cc(-c2ccc(O)c(-c3c(O)cc(O)c4c(=O)cc(-c5ccc(O)cc5)oc34)c2)oc2cc(O)cc(O)c12 | -22 | 0 | 41* | -35 | 64*
Cc1ccccc1-c1nnnn1C1CCS(=O)(=O)C1 (centres undefined) | 5 | 0 | 2 | 5 | .
CCOc1ccccc1N1CCN(C(=O)c2ccc(NS(=O)(=O)c3ccc4[nH]c(=O)[nH]c4c3)cc2)CC1 | -3 | . | . | 2 | .
SMILES | LYPLA1 counter | DTT redox prof | p97 inhibitor | LYPLA2 counter | p97 inh conf
Cc1ccc(C(=O)CNc2cc(C)ccc2C)cc1 | 2 | . | . | 1 | .
Cc1cccc(Nc2nc(N)nc(CCl)n2)c1 | 0 | . | 11 | 3 | .
COc1ccc(-n2c(C)cc(C(=O)Cn3nc(C(=O)O)c4ccccc4c3=O)c2C)cc1 | -4 | 0 | 3 | 0 | .
O=C(Nc1ccc(Cl)cc1)Nc1nnc(CSCc2ccc(Cl)cc2)s1 | -5 | 0 | 5 | -3 | .
CCOc1ccc(-c2cc(N3C(=O)Nc4ccccc4N3O)n[nH]2)cc1 | -1 | 0 | 17* | 4 | 8
Cn1cnc2cc(NCc3ccc(Cl)cc3)ccc21 | 3 | . | . | 7 | .

Screens from PubChem.
